Consider 35 targets from the supplement of paper PMC10849652.

Of roughly 7,900 targets only a part is listed; those with a hit were picked by preference. About 0.6% of all pairs of compound and target were hits.

Sequence of UniProt Q8IWA5 (Q8IWA5 whole entry, looked up): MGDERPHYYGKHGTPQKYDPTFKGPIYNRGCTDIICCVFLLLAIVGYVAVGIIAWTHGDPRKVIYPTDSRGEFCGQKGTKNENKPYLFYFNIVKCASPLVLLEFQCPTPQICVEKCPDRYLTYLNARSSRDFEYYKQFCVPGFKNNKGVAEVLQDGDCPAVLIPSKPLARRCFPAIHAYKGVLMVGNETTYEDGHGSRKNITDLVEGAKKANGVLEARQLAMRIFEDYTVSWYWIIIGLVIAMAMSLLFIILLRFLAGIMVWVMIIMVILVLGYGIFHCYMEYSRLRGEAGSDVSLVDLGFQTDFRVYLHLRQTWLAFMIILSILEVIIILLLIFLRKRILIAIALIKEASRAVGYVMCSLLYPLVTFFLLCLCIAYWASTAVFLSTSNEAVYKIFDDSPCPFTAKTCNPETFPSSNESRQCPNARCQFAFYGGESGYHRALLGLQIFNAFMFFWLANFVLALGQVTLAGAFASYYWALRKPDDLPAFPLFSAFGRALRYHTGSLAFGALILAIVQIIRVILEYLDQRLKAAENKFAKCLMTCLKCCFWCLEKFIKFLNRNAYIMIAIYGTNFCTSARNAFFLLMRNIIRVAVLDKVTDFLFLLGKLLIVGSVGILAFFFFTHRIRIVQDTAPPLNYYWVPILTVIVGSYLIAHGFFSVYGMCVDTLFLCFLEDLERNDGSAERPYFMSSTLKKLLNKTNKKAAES
Sequence of UniProt Q92609 (Q92609 whole entry, looked up): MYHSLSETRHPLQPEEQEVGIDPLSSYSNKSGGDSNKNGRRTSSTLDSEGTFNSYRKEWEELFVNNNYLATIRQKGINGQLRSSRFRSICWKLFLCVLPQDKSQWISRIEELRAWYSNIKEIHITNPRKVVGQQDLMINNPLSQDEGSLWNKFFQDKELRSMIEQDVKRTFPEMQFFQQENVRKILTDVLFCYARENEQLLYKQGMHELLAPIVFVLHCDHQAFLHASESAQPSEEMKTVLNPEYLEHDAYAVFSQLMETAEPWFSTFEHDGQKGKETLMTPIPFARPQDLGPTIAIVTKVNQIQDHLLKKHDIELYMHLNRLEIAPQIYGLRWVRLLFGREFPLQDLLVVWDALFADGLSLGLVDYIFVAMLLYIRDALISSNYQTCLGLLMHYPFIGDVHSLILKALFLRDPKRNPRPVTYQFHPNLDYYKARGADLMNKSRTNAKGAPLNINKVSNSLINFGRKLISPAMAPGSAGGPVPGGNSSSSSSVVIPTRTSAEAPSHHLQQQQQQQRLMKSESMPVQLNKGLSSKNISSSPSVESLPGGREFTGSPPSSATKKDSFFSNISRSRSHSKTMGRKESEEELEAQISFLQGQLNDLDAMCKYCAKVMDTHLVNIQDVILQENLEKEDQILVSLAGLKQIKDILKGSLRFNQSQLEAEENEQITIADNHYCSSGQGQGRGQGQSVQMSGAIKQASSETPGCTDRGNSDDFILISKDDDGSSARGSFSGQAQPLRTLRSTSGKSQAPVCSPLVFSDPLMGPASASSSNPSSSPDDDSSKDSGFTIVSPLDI
Sequence of UniProt P51687 (P51687 whole entry, looked up): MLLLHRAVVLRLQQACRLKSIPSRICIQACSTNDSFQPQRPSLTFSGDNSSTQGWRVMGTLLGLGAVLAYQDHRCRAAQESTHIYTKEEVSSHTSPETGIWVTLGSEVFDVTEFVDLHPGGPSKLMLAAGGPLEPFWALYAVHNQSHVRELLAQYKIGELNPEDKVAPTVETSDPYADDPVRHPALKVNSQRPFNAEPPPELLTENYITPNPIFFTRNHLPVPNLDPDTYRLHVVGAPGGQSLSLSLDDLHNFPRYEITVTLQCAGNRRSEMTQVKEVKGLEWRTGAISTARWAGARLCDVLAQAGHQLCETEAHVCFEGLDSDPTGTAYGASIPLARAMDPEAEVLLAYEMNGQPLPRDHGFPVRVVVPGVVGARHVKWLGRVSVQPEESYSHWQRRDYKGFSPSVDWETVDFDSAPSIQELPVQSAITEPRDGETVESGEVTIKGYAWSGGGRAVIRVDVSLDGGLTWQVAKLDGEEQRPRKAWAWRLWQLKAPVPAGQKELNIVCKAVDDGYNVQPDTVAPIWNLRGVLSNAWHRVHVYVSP
Sequence of UniProt O60271 (O60271 whole entry, looked up): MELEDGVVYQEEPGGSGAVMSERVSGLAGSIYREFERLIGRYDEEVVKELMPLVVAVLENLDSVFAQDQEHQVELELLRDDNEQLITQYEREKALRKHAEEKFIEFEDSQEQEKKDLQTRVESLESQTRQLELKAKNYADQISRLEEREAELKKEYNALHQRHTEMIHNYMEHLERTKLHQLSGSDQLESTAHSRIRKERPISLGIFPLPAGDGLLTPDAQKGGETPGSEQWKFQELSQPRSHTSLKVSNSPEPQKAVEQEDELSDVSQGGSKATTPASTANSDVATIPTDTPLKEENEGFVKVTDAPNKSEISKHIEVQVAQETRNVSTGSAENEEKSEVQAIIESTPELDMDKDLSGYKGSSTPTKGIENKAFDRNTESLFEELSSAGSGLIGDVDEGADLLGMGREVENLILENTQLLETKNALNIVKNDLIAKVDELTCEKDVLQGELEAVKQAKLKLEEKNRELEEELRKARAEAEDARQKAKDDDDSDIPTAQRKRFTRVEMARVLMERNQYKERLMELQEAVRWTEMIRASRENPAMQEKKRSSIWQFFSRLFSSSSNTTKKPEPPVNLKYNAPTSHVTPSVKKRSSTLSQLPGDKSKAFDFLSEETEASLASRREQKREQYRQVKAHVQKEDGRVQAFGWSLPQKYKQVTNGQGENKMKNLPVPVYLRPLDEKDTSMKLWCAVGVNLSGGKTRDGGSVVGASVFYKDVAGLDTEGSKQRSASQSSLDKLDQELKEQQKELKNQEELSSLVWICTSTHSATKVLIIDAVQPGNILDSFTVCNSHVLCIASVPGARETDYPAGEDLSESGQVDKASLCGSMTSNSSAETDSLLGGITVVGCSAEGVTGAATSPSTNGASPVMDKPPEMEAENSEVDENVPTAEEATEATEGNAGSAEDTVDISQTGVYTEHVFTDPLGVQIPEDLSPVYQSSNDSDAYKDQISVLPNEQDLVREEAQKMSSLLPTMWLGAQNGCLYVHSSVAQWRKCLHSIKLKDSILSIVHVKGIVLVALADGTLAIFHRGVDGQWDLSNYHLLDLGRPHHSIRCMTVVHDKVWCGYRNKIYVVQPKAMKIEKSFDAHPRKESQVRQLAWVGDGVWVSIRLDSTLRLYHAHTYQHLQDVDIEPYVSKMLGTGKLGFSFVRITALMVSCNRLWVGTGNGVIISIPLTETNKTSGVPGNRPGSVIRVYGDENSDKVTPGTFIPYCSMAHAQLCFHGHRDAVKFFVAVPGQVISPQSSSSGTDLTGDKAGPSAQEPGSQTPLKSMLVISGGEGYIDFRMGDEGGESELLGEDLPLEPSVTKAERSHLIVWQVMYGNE
Sequence of UniProt Q13043 (Q13043 whole entry, looked up): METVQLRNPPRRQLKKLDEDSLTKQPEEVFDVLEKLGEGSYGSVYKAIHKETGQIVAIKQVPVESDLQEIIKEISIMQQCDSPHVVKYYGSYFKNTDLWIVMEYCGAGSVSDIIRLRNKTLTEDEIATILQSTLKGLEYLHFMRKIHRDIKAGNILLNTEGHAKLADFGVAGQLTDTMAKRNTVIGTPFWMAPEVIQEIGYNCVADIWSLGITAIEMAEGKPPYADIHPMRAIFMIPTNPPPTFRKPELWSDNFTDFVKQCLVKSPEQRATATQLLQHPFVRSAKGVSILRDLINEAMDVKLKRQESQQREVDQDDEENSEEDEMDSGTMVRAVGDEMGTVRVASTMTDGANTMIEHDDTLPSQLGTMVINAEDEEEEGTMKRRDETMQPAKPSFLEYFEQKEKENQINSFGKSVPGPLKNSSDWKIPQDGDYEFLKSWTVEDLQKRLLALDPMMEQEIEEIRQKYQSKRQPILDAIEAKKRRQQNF
Sequence of UniProt Q9Y5L4 (Q9Y5L4 whole entry, looked up): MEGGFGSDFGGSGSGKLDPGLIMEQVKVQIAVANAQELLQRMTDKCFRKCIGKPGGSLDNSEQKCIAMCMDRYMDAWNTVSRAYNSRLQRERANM
Sequence of UniProt Q9H2K8 (Q9H2K8 whole entry, looked up): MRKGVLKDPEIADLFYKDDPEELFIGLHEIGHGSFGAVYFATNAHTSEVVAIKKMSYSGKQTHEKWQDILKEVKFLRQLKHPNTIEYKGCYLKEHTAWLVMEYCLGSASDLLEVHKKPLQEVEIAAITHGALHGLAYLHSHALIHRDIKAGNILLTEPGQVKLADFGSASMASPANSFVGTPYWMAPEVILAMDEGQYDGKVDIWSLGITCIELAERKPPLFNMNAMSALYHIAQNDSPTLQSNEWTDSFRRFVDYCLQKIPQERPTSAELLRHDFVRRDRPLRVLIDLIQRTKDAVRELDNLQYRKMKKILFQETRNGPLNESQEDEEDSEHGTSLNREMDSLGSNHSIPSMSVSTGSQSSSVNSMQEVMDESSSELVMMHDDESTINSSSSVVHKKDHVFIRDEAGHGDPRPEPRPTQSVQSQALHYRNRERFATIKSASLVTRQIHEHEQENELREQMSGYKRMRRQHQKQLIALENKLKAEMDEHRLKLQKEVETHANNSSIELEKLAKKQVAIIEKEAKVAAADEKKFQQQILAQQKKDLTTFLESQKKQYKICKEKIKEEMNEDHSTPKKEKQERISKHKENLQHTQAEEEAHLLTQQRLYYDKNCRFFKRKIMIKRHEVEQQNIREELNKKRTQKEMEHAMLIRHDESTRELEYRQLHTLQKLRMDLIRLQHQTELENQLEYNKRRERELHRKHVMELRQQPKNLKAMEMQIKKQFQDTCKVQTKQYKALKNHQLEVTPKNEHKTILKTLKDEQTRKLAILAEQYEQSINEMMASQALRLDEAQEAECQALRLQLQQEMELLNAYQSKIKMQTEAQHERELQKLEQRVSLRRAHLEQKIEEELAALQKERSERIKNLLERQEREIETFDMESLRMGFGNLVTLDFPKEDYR
Sequence of UniProt O00193 (O00193 whole entry, looked up): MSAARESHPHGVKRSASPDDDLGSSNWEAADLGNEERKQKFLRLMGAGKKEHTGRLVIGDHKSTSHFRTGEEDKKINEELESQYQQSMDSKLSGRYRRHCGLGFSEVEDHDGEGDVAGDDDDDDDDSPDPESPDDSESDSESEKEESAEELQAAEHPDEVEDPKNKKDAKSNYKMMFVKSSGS

Compound in the assay: c1cn2cc(-c3ccc4cn[nH]c4c3)nc(Nc3ccc(N4CCOCC4)cc3)c2n1 [entospletinib]
Kind of assay: log2 fold change, soluble protein after heating vs DMSO (PISA); higher = thermal stabilisation; K562 cells, 10 uM, 30 min; active = over 0.2 and 3.5 SD of the protein, either way, in both replicates (recomputed). The method, boiled down: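 Soluble protein was quantified by TMTpro 16plex LC-MS/MS after channel sums were equalised. It was obtained as the supernatant after 21,000xg for 90 min from pooled aliquots of K562 cells (2×10^6 cells/mL, 10 μM compound, 30 min) heated for 3 min across 48°C-58°C and extracted in PBS with 0.5% NP-40 at 4°C. Thermal stability values are relative to control samples and come from duplicates. They are given as log2 fold changes.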
Regarding SLC44A2 isoform 2 (UniProt Q8IWA5), the log2 fold change was -0.085 (inactive).
The figure for SUCLG1 (UniProt P53597) is -0.041 (inactive); for SP3 (UniProt Q02447) it is -0.071 (inactive); for SULT1A1 (UniProt P50225) it is -0.057 (inactive).
To SLC25A42 (UniProt Q86VD7) belongs 0.055 (inactive); to SLC25A39 (UniProt Q9BZJ4), -0.045 (inactive); to SNUPN (UniProt O95149), 0.064 (inactive).
To SRSF3 (UniProt P84103) belongs 0.153 (inactive); to STK38 (UniProt Q15208), -0.033 (inactive).
Turning to SLC29A3 (UniProt Q9BZD2), the log2 fold change was 0.023 (inactive).
Take SNX3 (UniProt O60493): the log2 fold change was 0.084 (inactive).
Take SLC25A38 (UniProt Q96DW6): the log2 fold change is -0.02 (inactive).
Take TEX264 (UniProt Q9Y6I9): the log2 fold change is 0.601 (active).
Take TMBIM1 (UniProt Q969X1): the log2 fold change was -0.019 (inactive).
The figure for TBC1D10B (UniProt Q4KMP7) is 0 (inactive); for TAOK3 (UniProt Q9H2K8) it is -0.016 (inactive).
To SUOX (UniProt P51687) belongs 0.03 (inactive); to TIMM13 (UniProt Q9Y5L4), -0.086 (inactive); to STK4 (UniProt Q13043), -0.024 (inactive).
The figure for TECR (UniProt Q9NZ01) is -0.018 (inactive); for SLC35A1 (UniProt P78382) it is -0.142 (inactive).
Turning to TFAM (UniProt Q00059), the log2 fold change is 0.08 (inactive).
The figure for SMARCAD1 isoform 2 (UniProt Q9H4L7) is -0.008 (inactive); for STK25 (UniProt O00506) it is -0.104 (inactive); for SPG21 (UniProt Q9NZD8) it is -0.028 (inactive).
For the target SSRP1 (UniProt Q08945), the log2 fold change was -0.027 (inactive).
To SREK1 isoform 2 (UniProt Q8WXA9) belongs -0.026 (inactive).
With SRSF4 (UniProt Q08170), the log2 fold change was 0.134 (inactive).
The figure for TIMM29 (UniProt Q9BSF4) is 0.033 (inactive); for SPAG9 (UniProt O60271) it is 0.024 (inactive).
The figure for TBC1D5 isoform 2 (UniProt Q92609) is -0.02 (inactive); for TANK (UniProt Q92844) it is -0.076 (inactive).
In the case of TGFBRAP1 (UniProt Q8WUH2), the log2 fold change was 0.056 (inactive).
SNX2 isoform 2 (UniProt O60749): the log2 fold change was -0.255 (inactive).
To SMAP (UniProt O00193) belongs 0.07 (inactive).
